# Screening data deposited in PubChem BioAssay by National Center for Advancing Translational Sciences (NCATS).
# An excerpt weighted towards active compounds, which were near 0.99% of everything screened.
# BLM helicase inh-1 – Bloom syndrome helicase (human) inhibition. P54132. recombinant BLM DNA unwinding, fluorescence dequenching. Potency, µM (top dose mostly 56.1 µM), inactives show at the top dose activity change, negative = inhibition, usual class: inhibitors. actives 0.2% (n = 350,000);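 also: plate controls were vehicle for no effect and no enzyme for full effect; nearly all actives have a fitted effect of over 35% in size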
# L3MBTL1 inh-1 – inhibitors of human L3MBTL1; AlphaScreen L3MBTL1–H3K9me1 peptide binding; Potency, µM (top dose mostly 57.1 µM), for inactives: top-dose activity, negative = inhibition, most hits filed as inhibitors; actives 0.66% (n = 230,000); AID 485360; also: % is scaled to controls: 0 for no effect and ±100 for the full control effect; nearly all actives have a fitted effect of over 60% in size
# Target sequence (Q9Y468 whole entry, looked up): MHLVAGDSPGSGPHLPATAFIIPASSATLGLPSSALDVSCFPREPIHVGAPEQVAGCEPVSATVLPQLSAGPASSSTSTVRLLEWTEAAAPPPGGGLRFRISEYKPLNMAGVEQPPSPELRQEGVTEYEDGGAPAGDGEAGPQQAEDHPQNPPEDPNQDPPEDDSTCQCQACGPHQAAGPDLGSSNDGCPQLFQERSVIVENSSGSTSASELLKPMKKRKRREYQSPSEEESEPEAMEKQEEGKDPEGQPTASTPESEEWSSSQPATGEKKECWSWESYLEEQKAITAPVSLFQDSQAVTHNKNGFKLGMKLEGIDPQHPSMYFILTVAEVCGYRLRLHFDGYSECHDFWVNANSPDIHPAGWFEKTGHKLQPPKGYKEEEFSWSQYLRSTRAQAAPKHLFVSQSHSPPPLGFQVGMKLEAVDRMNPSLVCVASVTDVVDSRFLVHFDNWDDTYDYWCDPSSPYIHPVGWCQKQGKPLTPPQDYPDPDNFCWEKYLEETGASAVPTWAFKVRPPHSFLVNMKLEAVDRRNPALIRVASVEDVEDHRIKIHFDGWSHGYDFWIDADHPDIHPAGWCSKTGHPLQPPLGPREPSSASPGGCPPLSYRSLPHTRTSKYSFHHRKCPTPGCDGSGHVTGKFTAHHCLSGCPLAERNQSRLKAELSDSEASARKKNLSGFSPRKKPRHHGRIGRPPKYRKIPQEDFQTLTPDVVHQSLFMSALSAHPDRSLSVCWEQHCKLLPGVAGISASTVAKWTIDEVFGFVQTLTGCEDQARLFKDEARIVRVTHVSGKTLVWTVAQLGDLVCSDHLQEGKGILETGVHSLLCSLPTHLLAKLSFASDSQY
#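 AlphaScreen proximity signal between nickel-chelate acceptor and streptavidin donor beads (final 10 ug/mL) reports binding of 50 nM L3MBTL1 to 75 nM biotin-H3 K9me1 peptide; complex incubated with compounds 30 min at room temperature; cefsulodin titration as control.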
# RECQ1 inh – RECQ1 (human) helicase inhibition. AID 2549. RECQ1 DNA unwinding, red fluorescence kinetic read. P46063. Potency, µM (titrated, usually from 57.3 µM), for inactives: at the top dose activity, negative = inhibition, actives largely listed as inhibitors. actives 0.54% (n = 240,000);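 also: plate controls were vehicle for no effect and no enzyme for full effect; nearly all actives have a fitted effect of over 30% in size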
#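 RECQ1T1 50 nM; forked duplex (20 bp + 30-nt ss tails) 200 nM, ATP 2 mM final; pH 8.0, 2 mM MgCl2, 2.5 ug/ml poly(dI-dC); 15 min compound preincubation; discontinuous kinetic read over 2 h at RT.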
# FEN1 inh-1 – inhibitors of human flap endonuclease 1. Potency, µM (series often up to 114 µM), without a hit: top-dose activity change, negative = inhibition, hits mostly inhibitors. AID 588795. P39748. actives 0.35% (n = 390,000). Recombinant FEN1 flap cleavage, fluorescence, 15 min; also: % is scaled to controls: 0 for no effect and ±100 for the full control effect; nearly all actives have a fitted effect of over 65% in size
#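 With each library titrated from low to high concentration, compounds met 10 nM FEN1 for 15 min at room temperature before 50 nM substrate was added; readings at 0 and 15 min fed four-parameter Hill curve fits.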
# WRN helicase inh-1 – inhibitors of human WRN helicase; actives 0.46% (n = 360,000); WRN helicase unwinding, fluorescent forked duplex, kinetic; Potency, µM (doses to about 114 µM), inactives show top-dose activity change, negative = inhibition, actives largely listed as inhibitors; AID 651768; also: % is scaled to controls: 0 for no effect and ±100 for the full control effect; nearly all actives have a fitted effect of over 55% in size
#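 WRN at 20 nM final was preincubated with compound for 15 min at room temperature; reaction started with 100 nM forked duplex oligonucleotide carrying fluorophore and quencher plus 2 mM ATP (final). Unwinding followed kinetically by red fluorescence (ex 525/em 598 nm).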
# L3MBTL1 inh-2 – validation of human L3MBTL1 methyl-lysine binding inhibitors. actives 91% (n = 500). shares compounds with L3MBTL1 inh-1. Potency, µM, actives largely listed as inhibitors. L3MBTL1 methyl-lysine binding inhibition, biochemical qHTS; also: nearly all actives have a fitted effect of over 70% in size
# L3MBTL1 ctr – AlphaScreen signal inhibition, L3MBTL1 hit counter-screen | Potency, µM (doses to about 57.1 µM), for the others: top-dose activity change, negative = inhibition, usual class: inhibitors | AlphaScreen counterscreen, signal inhibition | shares compounds with L3MBTL1 inh-1 | 500 tested, under 10 active; also: 0% is about no effect
# FEN1 inh-2 – FEN1 inhibition, cherry-pick retest; actives 79% (n = 880); shares compounds with FEN1 inh-1; Potency, µM, hits mostly inhibitors; FEN1 flap cleavage, TAMRA/BHQ2 fluorogenic DNA substrate; also: nearly all actives have a fitted effect of over 60% in size
# WRN helicase inh-2 – confirmation of human WRN helicase inhibitors | actives 63% (n = 610) | shares compounds with WRN helicase inh-1 | AID 720497 | WRN helicase DNA unwinding, fluorescence kinetic | Potency, µM (series often up to 57.1 µM), inactives show at the top dose activity, negative = inhibition, actives largely listed as inhibitors; also: nearly all actives have a fitted effect of over 65% in size
# TO DNA binding – counter-screen for WRN helicase inhibitors: DNA binding; shares compounds with WRN helicase inh-1; Potency, µM (highest dose often 57.1 µM), without a hit: top-dose activity change, negative = inhibition, hits mostly inhibitors; actives 10% (n = 610); thiazole orange DNA binding displacement, fluorescence;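 also: drop in dye fluorescence marks compound binding to DNA; % is scaled to controls: 0 for no effect and ±100 for the full control effect; nearly all actives have a fitted effect of over 60% in size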
# BLM helicase inh-2 – BLM helicase inhibition, WRN selectivity check | shares compounds with WRN helicase inh-1 | Recombinant BLM helicase DNA unwinding, red fluorescence | Potency, µM (series often up to 57.1 µM), inactives show at the top dose activity change, negative = inhibition, usual class: inhibitors | actives 60% (n = 610) | AID 720503; also: nearly all actives have a fitted effect of over 60% in size
# Active calls of the source: *; i = inactive; ? = inconclusive; · = no result given; [ ] = another dose, or the depositor's remark. Calls follow the shape of the dose curve; as a rule, active = well fitted curve in the direction sought with a large enough effect; inconclusive = small, poorly fitted or top-dose-only effect, or another doubt; inactive = no such curve, though single readings can be large; an effect the other way counts as inactive or inconclusive. Potency is read from the fitted curve at half-maximal effect.
SMILES,BLM helicase inh-1,L3MBTL1 inh-1,RECQ1 inh,FEN1 inh-1,WRN helicase inh-1,L3MBTL1 inh-2,L3MBTL1 ctr,WRN helicase inh-2,TO DNA binding,BLM helicase inh-2,others
Cc1ccc(-c2cc(-c3ccco3)c(C#N)c(=O)[nH]2)cc1,25µM*,28µM*,?,?,32µM*,21*,-1%,·,·,·,FEN1 inh-2=67*
N#Cc1c(NC(=O)CSc2ncnc3sccc23)oc(-c2ccco2)c1-c1ccco1,20µM*,13µM*,25µM*,?,?,17*,-12%,·,·,·,FEN1 inh-2=67*
Cc1c(C)n(CCc2c[nH]c3ccccc23)ccc1=O,-6%,-2%,-6%,0%,-2%,·,·,·,·,·,
Nc1ccc(Cn2ccc3c4c(N)nc(N)nc4ccc32)cc1,·,·,·,25µM*,16µM*,·,·,22µM*,76%,14µM*,FEN1 inh-2=43*
O=C(c1ccc(=O)oc1)N1CCCc2ccccc21,?,18µM*,?,56µM*,?,1.5*,-3%,22µM*,-9%,24µM*,
O=C(Nc1ccccc1-c1ccccc1)c1ccccc1,1%,-1%,·,-13%,-2%,·,·,·,·,·,
Cc1nc2cnc(Oc3cccc(Cl)c3)nc2n(C[C@H]2CCCO2)c1=O,1%,·,-9%,·,·,·,·,·,·,·,
O=C(O)CCC(=O)N1N=C(c2ccco2)CC1c1ccco1 (centres undefined),-5%,-3%,·,-2%,-2%[11.6 µM],·,·,·,·,·,
O=C1OC(c2cccs2)=N/C1=C/c1ccc(-c2cccc(C(=O)O)c2)o1,110%,0.56µM*,?,40µM*,?,3.4*,-6%,19µM*,?,?,
O=c1ccc2[n+]([O-])c3ccc(O)cc3oc-2c1,·,3.2µM*,16µM*,40µM*,i,·,·,·,·,·,FEN1 inh-2=60*
Cc1nn(-c2ccccc2)c2nc(=O)n(-c3ccccc3)cc12,3%,0%,-4%,-4%,?,·,·,-17%,0%,-13%,
COc1ccc(S(=O)(=O)N2CCN(C(=O)c3cc4c(s3)CCC4)CC2)cc1,·,3.5µM*,·,45µM*,35µM*,3.4*,-5%,7.6µM*,?,1.1µM*,FEN1 inh-2=76*
CCCCOc1ccc(S(=O)(=O)NC(=O)C2(C)CCN2C(=O)CCc2ccccc2)cc1 (centres undefined),·,·,·,·,2%,·,·,·,·,·,
CC1=NN(c2ccc(Cl)cc2)C(=O)C1C(c1cccc(O)c1)c1c(C)[nH]n(-c2ccc(Cl)cc2)c1=O (centres undefined),-4%,-21%,3%,-30%,?,·,·,·,·,·,
COc1cc2nc(NCCCN3CCN(C)CC3)n3nc(-c4ccccc4)nc3c2cc1OC,-4%,·,5%,20µM*,12µM*,·,·,12µM*,-29%,-5%,FEN1 inh-2=12*
CC(=O)OCC(=O)C1CCC2C3CC=C4CC(O)CCC4(C)C3CCC12C (centres undefined),·,10%,·,-9%,0%,·,·,·,·,·,
NC(=O)c1ccc(N=Cc2ccc([N+](=O)[O-])s2)cc1,-3%,13µM*,?,?,-3%,·,·,·,·,·,FEN1 inh-2=6.7*
COc1ccc2[nH]cc(CCNc3ncnc4ccc(-c5cccnc5)cc34)c2c1,-6%,·,-15%,·,·,·,·,·,·,·,
